# Hits are enriched below; roughly 3.3% of the tested compounds scored in any of these assays.
# TbPYK inhibitor = qHTS of Trypanosoma Brucei Inhibitors; pyruvate kinase (Trypanosoma brucei), Q57TT1; TbPYK enzyme, Kinase-Glo Plus ATP luminescence, 45 min; Potency, µM (titrated, usually from 76.8 µM), usual class: inhibitors; hit rate 0.12% among 410,000; AID 624173, 2012; active means well fitted curve in the direction sought with a large enough effect; inconclusive means small, poorly fitted or top-dose-only effect, or another doubt; inactive means no such curve, though single readings can be large; an effect the other way counts as inactive or inconclusive; further: nearly all actives have a fitted effect of over 50% in size
#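 Enzyme and substrate buffer are dispensed first and compound is pin-transferred. ADP at 130 uM final then starts the reaction, which runs 45 min at room temperature. Detection reagent is added for 10 min before luminescence is imaged.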
# RE007 growth inh = qHTS Assay for Inhibitors of the HIV-1 protein Vpr. S. pombe RE007 Vpr strain, BacTiter-Glo ATP luminescence, 24 h. Potency, µM (top dose mostly 92.2 µM), actives largely listed as inhibitors. hit rate 0.21% among 360,000; active means well fitted falling curve with a large enough effect; inconclusive means small, poorly fitted or top-dose-only effect; inactive means no such curve, though single readings can be large or run the other way; further: nearly all actives have a fitted effect of over 50% in size
#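 Fission yeast strain RE007, carrying one chromosomally integrated HIV-1 vpr copy, was seeded at OD 0.01 in PMG+AL medium with 23 nL pinned compound. After 24 h at 30 °C and 99% humidity, viability was read by BacTiter-Glo luminescence.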
# NS1 inh = qHTS Assay for Inhibitors of Influenza NS1 Protein Function. Potency, µM (doses to about 46.1 µM). hit rate 0.4% among 270,000. AID 2326, 2010; further: actives are rising curves; nearly all actives have a fitted effect of over 50% in size
#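 Compounds were scored for reversing the slow growth caused by influenza A NS1 in S. cerevisiae, measured by optical density at 600 nm. Assay medium contained 2% galactose at pH 6.0; NS1-free yeast of the same strain were the positive control.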
# SARS PLpro yeast = qHTS of Yeast-based Assay for SARS-CoV PLP. Potency, µM (titrated, usually from 32.9 µM), usual class: activators. hit rate 0.19% among 330,000. S. cerevisiae expressing SARS-CoV PLpro, growth rescue; further: nearly all actives have a fitted effect of over 55% in size
# LmPK inhibitor = qHTS Assay for Inhibitors of Leishmania Mexicana Pyruvate Kinase (LmPK) | Q27686 | purified LmPK, Kinase-Glo ATP luminescence, 1 h | Potency, µM (titrated, usually from 57.5 µM), usual class: inhibitors | hit rate 0.37% among 290,000 | AID 1721, 2009; active means well fitted curve in the direction sought with a large enough effect; inconclusive means small, poorly fitted or top-dose-only effect, or another doubt; inactive means no such curve, though single readings can be large; an effect the other way counts as inactive or inconclusive
# Target sequence (Q27686 whole entry, looked up): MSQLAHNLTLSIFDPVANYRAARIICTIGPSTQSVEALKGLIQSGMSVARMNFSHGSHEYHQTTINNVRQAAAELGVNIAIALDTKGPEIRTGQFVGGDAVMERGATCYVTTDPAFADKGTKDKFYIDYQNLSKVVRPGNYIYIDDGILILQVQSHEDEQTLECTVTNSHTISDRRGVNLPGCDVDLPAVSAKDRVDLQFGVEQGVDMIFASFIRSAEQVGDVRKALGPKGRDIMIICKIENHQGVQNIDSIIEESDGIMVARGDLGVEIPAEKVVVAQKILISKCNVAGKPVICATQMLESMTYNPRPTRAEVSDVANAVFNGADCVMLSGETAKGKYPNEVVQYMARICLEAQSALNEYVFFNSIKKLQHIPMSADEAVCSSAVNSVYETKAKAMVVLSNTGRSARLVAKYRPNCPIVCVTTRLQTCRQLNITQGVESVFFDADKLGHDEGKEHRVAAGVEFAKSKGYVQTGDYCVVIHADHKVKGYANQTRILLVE
#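 Pyruvate kinase activity monitored as ATP production (luciferase luminescence). Conditions: 0.1 nM enzyme, 0.5 mM PEP, 0.1 mM ADP, 1 h, RT; normalized against uninhibited and no-enzyme wells.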
# Sm TGR block = qHTS Assay for the Inhibitors of Schistosoma Mansoni Peroxiredoxins. Schistosoma mansoni thioredoxin glutathione reductase (TGR), Q962Y6. purified TGR, DTNB reduction, TNB absorbance 405 nm. Potency, µM (series often up to 114 µM), usual class: inhibitors. hit rate 3% among 360,000; active means well fitted curve in the direction sought with a large enough effect; inconclusive means small, poorly fitted or top-dose-only effect, or another doubt; inactive means no such curve, though single readings can be large; an effect the other way counts as inactive or inconclusive; further: nearly all actives have a fitted effect of over 60% in size
#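 Kinetic colorimetric format: TGR-catalysed, NADPH-driven DTNB reduction monitored via TNB absorbance. Enzyme dispensed at 20 nM; compound exposure 15 min at room temperature before reaction start.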
# Flu NS1 inh = Assay for Inhibitors of Influenza NS1 Protein Function: Hit Validation | shares compounds with NS1 inh | influenza NS1 function cell assay, 15-point titration | activity change, negative = inhibition, % at 32.9 µM | 1,400 tested, under 10 active | AID 492980, 2010
# Numbers stand for hits; i = inactive; ? = inconclusive; nt = no result given; [ ] = dose if it differs, or a comment. Unless noted, the call rests on the fitted dose curve.
SMILES,TbPYK inhibitor,RE007 growth inh,NS1 inh,SARS PLpro yeast,LmPK inhibitor,Sm TGR block,Flu NS1 inh
CCN1CCN(Cc2c(O)ccc3c2O/C(=C\C=C\c2ccccc2)C3=O)CC1,i,i,10µM,i,i,35µM,i
CCC(C)c1c(O)nc(SCC(=O)c2ccccc2)[nH]c1=O (configuration not stated),i,i,4.5µM,i,i,i,i
COc1ccccc1NC(=O)CC(=O)CSc1nnc(-c2ccc(C)cc2)n1-c1ccccc1,i,nt,14µM,i,i,i,i
COc1ccccc1OCc1cc(C(=O)N2CCN(C)C(c3ccccc3)C2)no1 (configuration not stated),i,i,nt,i,i,i,nt
COC(=O)c1ccccc1NC(=S)N(Cc1ccc2c(c1)OCO2)Cc1cc2cc(C)ccc2[nH]c1=O,i,i,11µM,i,i,i,?
N#CCSCC(=O)Nc1ccc(F)cc1,i,i,14µM,i,i,i,i
CC(=O)c1ccc2c(c1)C1C(Cl)C(Sc3ccccc3[N+](=O)[O-])CC1C(c1ccccc1[N+](=O)[O-])N2 (configuration not stated),i,i,2µM,i,i,i,i
CCOc1ccc(OCC)c(NS(=O)(=O)c2cccc3nsnc23)c1,i,i,?,i,i,i,i
O=c1cc(-c2ccc(O)cc2)oc2c1ccc1ccccc12,i,i,nt,i,nt,i,nt
CCOC(=O)C1=C(c2ccccc2)N=c2s/c(=C\c3cc(OC)c(OC)c(OC)c3)c(=O)n2C1c1cccs1 (configuration not stated),i,i,22µM,i,i,i,i
O=C(Nc1cc(Cl)ccc1Cl)c1ccco1,i,i,i,i,i,i,nt
COc1ccc(C(C)=O)cc1CSc1nnc(-c2ccc(Cl)cc2)n1-c1ccccc1,i,i,1µM,i,i,i,?
COc1ccc(CCNC(=S)Nc2ccc(OC)cc2)cc1,i,i,i,i,i,i,nt
COc1ccccc1NC(=O)N(Cc1ccco1)Cc1cc2cccc(C)c2[nH]c1=O,i,i,i,i,i,i,nt
COc1ccc(CNC(=S)NCc2ccc(OC)cc2)cc1,i,i,i,i,i,nt,nt
O=C1C2C3C=CC(C3)C2C(=O)N1c1ccc2c(c1)OCO2 (configuration not stated),i,i,i,i,i,i,nt
O=C(Cc1ccccc1)NCCN1CCCC1,i,i,2.8µM,i,i,i,i
CC(C)(C)c1ccc(C(=O)NC(=S)NCc2ccco2)cc1,i,i,i,i,i,?,nt
CN(C)S(=O)(=O)c1ccc(Cl)c(NC(=O)COC(=O)/C=C/c2ccc(S(=O)(=O)N3CCOCC3)cc2)c1,i,i,20µM,i,i,i,?
COc1cc(Cl)cc(C(c2c(C(=O)O)[nH]c3ccccc23)c2c(C(=O)O)[nH]c3ccccc23)c1O,i,i,2.5µM,i,i,i,i
CCOC(=O)c1ccc(N2C(=O)c3n[nH]c(C)c3C2c2ccc(OC)cc2OC)cc1 (configuration not stated),i,i,5µM,i,i,i,i
O=C(/C=C/c1cccs1)Nc1nccs1,i,i,i,i,i,i,nt
CNC(=O)c1cc2cc(OC)ccc2n1CCN(C)C,i,i,3.5µM,i,i,i,i
COc1ccc(C2CC(=O)c3cc(-c4nc(-c5cccc(Cl)c5)cs4)c(=O)[nH]c3C2)cc1OC (configuration not stated),i,nt,nt,nt,nt,i,nt
CC(C)OCCCNC(=O)c1c(N)n(/N=C/c2ccccn2)c2nc3ccccc3nc12,i,?,8.9µM,i,i,i,i
SMILES,TbPYK inhibitor,RE007 growth inh,NS1 inh,SARS PLpro yeast,LmPK inhibitor,Sm TGR block,Flu NS1 inh
COc1ccc(-c2nc3ccccc3nc2-c2ccc(OC)cc2)cc1,i,i,i,i,i,i,nt
COc1ccccc1NCC(=O)N/N=C/c1cccnc1,i,i,3.2µM,i,i,i,i
COc1cc(NC(=S)N2CCC(C(O)(c3ccccc3)c3ccccc3)CC2)cc(OC)c1,i,i,4.5µM,i,i,i,i
CC1=C(C(N)=O)C(c2ccc(F)cc2)n2nc(-c3ccc(N(C)C)cc3)nc2N1 (configuration not stated),i,nt,nt,nt,nt,i,nt
CN(C)c1ccc2nc3ccc(=[N+](C)C)cc-3sc2c1,?,?,nt,i,i,?,nt
COc1ccc2oc(/C=C/N(C)C)c(C(=O)c3ccc(Cl)cc3)c2c1,i,?,13µM,i,i,i,i
Cc1ccc(CCNC(=O)C2CC(c3cc(C(F)(F)F)cc(C(F)(F)F)c3)=NO2)cc1 (configuration not stated),i,i,i,i,i,i,nt
COc1ccccc1NC(=O)C(C)N(C)CC(=O)Nc1cccc2ccccc12 (configuration not stated),i,i,nt,i,nt,nt,nt
Fc1ccc(Nc2ncnc3c2nc2n3CCCCC2)c(F)c1,i,nt,nt,nt,nt,i,nt
CC(C)c1ccc(NC(=O)Cn2cc(S(=O)(=O)Cc3ccccc3Cl)c3ccccc32)cc1,i[15.4 µM],nt,nt,nt,nt,i,nt
CCC(C)NC(=O)c1c(N)n(/N=C/c2ccccn2)c2nc3ccccc3nc12 (configuration not stated),i,i,11µM,i,i,i,?
O=C(CSc1nnc(-c2ccccc2)n1-c1ccccc1)NCc1ccco1,i,i,18µM,i,i,i,i
CC(C)C[C@H](NC(=O)c1[nH]cnc1C(=O)N[C@@H](C)C(=O)OCc1ccccc1)C(=O)OC(C)(C)C,i,i,13µM,i,i,i,i
CC(C)C(O)(C(C)C)C(C)C,nt,nt,i,nt,nt,nt,nt
COc1ccccc1NC(=O)CSc1nnc(NC(=O)Nc2ccc(C)cc2)s1,i,nt,nt,nt,nt,i,nt
Cc1c(C(=O)N2CCN(Cc3ccc4c(c3)OCO4)CC2)sc2ncnc(N3CCN(c4ccccc4F)CC3)c12,i,i,i,i,i,i,nt
CSCC[C@@H](C(=O)O)N(C)C,nt,nt,i,nt,nt,nt,nt
COc1ccc2c(c1)c(N1CCCC1=O)c(C(=O)Nc1cc(C)c(Cl)cc1OC)n2C,i,nt,nt,nt,nt,i,nt
CCC(=O)NC(c1cccs1)c1ccc2cccnc2c1O (configuration not stated),i,?,i,i,i,i,nt
CC(=O)Nc1nc(C)c(-c2csc(Nc3ccc(O)cc3)n2)s1,i,i,3.2µM,i,i,i,i

# High-throughput results (PubChem)
